Laboratory results taken from paper PMC5540273 (PLoS ONE, 2017).

What was measured:
Details in all cases: concentration: 1 μM, replicates: in singlicate; n = 1
SNARK = system: T1, SNARK
T1 construct: gene NUAK2

SNRK = system: SNRK
SRC = system: SRC
SRMS = system: SRMS
SRPK1 = system: SRPK1
SRPK2 = system: SRPK2
SRPK3 = system: SRPK3
STK16 = system: STK16
STK33 = system: STK33
STK35 = system: STK35
STK36 = system: STK36
STK39 = system: STK39
SYK = system: SYK
SgK110 = system: SgK110
TAK1 = system: T2, TAK1
T2 construct: gene MAP3K7

TAOK1 = system: TAOK1
TAOK2 = system: TAOK2
TAOK3 = system: TAOK3
TBK1 = system: TBK1
TEC = system: TEC
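Also: KINOMEscan kinase panel screen.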

Row | Compound | %Inh (SNARK) | %Inh (SNRK) | %Inh (SRC) | %Inh (SRMS) | %Inh (SRPK1) | %Inh (SRPK2) | %Inh (SRPK3) | %Inh (STK16) | %Inh (STK33) | %Inh (STK35) | %Inh (STK36) | %Inh (STK39) | %Inh (SYK) | %Inh (SgK110) | %Inh (TAK1) | %Inh (TAOK1) | %Inh (TAOK2) | %Inh (TAOK3) | %Inh (TBK1) | %Inh (TEC)
1 | Nc1ncnc2scc(-c3ccc(NC(=O)Cc4cc(F)ccc4F)cc3)c12.O=C(O)C(F)(F)F [SB-731254-M] | 23% | 11% | 13% | 30% | 10% | 25% | 3% | 1% | 6% | 0% | 0% | 8% | 0% | 11% | 22% | 11% | 3% | 0% | 30% | 1%
2 | COc1cccc(C2=C(Nc3cccc(O)c3)C(=O)NC2=O)c1 [SB-390771] | 0% | 0% | 0% | 0% | 2% | 0% | 13% | 100% | 0% | 0% | 0% | 8% | 22% | 18% | 100% | 10% | 36% | 9% | 30% | 7%
3 | Cc1ccc(O)cc1Nc1ccnc2cc(-c3ccc(CN4CCCCC4)o3)ccc12 [GW557777] | 11% | 0% | 100% | 23% | 32% | 0% | 15% | 22% | 61% | 0% | 0% | 0% | 69% | 0% | 35% | 0% | 0% | 0% | 0% | 21%
4 | Fc1cc(Cl)ccc1Nc1ccnc2cc(-c3ccc(CN4CCOCC4)o3)ccc12 [GW560109] | 0% | 7% | 99.2% | 15% | 35% | 0% | 10% | 0% | 6% | 92.1% | 0% | 10% | 16% | 3% | 0% | 0% | 0% | 0% | 0% | 76%
5 | CN(C)CCNS(=O)(=O)c1ccc(-c2ccnc3[nH]ccc23)cc1 [GSK977620] | 73% | 0% | 6% | 0% | 45% | 0% | 0% | 62% | 66% | 15% | 0% | 5% | 31% | 0% | 1% | 3% | 0% | 0% | 0% | 0%
6 | CN(c1ccc2c(c1)nc(NCc1ccccc1)n2C)c1ccnc(Nc2ccc(CS(C)(=O)=O)cc2)n1.Cl [GW811603] | 0% | 0% | 32% | 5% | 0% | 30% | 34% | 54% | 0% | 0% | 0% | 7% | 69% | 0% | 46% | 0% | 0% | 0% | 4% | 0%
7 | CNc1nccc(-c2ccc3c(N)n[nH]c3c2)n1 [GSK2206003] | 35% | 0% | 19% | 11% | 68% | 5% | 31% | 34% | 0% | 0% | 0% | 0% | 23% | 0% | 37% | 64% | 0% | 0% | 22% | 5%
8 | Cl.N#CCc1ccc(Nc2nccc(Nc3ccc(Oc4ccccc4)cc3)n2)cc1 [GW639905] | 96.6% | 2% | 37% | 82% | 18% | 0% | 0% | 79% | 0% | 65% | 0% | 10% | 5% | 6% | 0% | 0% | 7% | 0% | 6% | 75%
9 | Nc1ncc(-c2ccc3nccc(-c4ccncc4)c3c2)cc1S(=O)(=O)N1CCCCC1 [GSK1693850] | 22% | 0% | 0% | 0% | 20% | 0% | 0% | 21% | 55% | 0% | 0% | 0% | 29% | 0% | 14% | 3% | 0% | 5% | 6% | 0%
10 | CC(C)c1nc(-c2ccc(F)c(NS(=O)(=O)c3c(F)cccc3F)c2)c(-c2ccnc(Nc3ccc(N4CCOCC4)nc3)n2)s1 [GSK1804250] | 17% | 0% | 100% | 99.9% | 54% | 0% | 18% | 39% | 8% | 74% | 100% | 11% | 46% | 0% | 46% | 4% | 0% | 5% | 6% | 45%
